Laboratory results from PubChem BioAssay.
Active and inactive are the calls of the source.

Legend:
[1] = binders of probe aFSTL3 on microarray, primary screen, stem cell growth factor project, biochemical, small-molecule microarray, fluorescence 635/667 (AID 1064); details: higher = more signal;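 note: measures binding of the biotinylated anti-FSTL3 antibody to printed compounds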
[2] = binders from COS7 lysate, DM2A8 probe, primary screen, torsin A project, cell lysate, small-molecule microarray, fluorescence 635/667 (AID 1065); details: higher = more signal, COS7 lysate expressing mutant human TOR1A
[3] = binders of probe aFGF2 on microarray, primary screen, stem cell growth factor project, biochemical, small-molecule microarray, fluorescence 635/667 (AID 1067); details: higher = more signal;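 note: measures binding of biotinylated aFGF2 protein to printed compounds on slides; z-score merges feature fluorescence and signal-to-noise across triplicate slides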
[4] = binders of probe aFGF10 on microarray, primary screen, stem cell growth factor project, biochemical, small-molecule microarray, fluorescence 635/667 (AID 1071); details: higher = more signal;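 note: score merges 667 nm spot intensity and signal to noise from triplicate slides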
[5] = target: Neurogenic locus notch homolog protein 2 (Homo sapiens) (UniProt Q04721); assay: Notch2 binders on small-molecule microarrays, primary screen, biochemical, small-molecule microarray, 635 nm fluorescence, stem cell growth factors (AID 1073); details: Notch2 binding, higher = more signal
[6] = target: Pro-neuregulin-1, membrane-bound isoform (Homo sapiens) (UniProt Q02297); assay: NRG1 binders on small-molecule microarrays, primary screen, psychiatric disease protein project, biochemical, small-molecule microarray, fluorescence 635/667 (AID 1075); details: NRG1 binding, 635 nm fluorescence, higher = more signal;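 note: score combines 667 nm spot fluorescence with signal to noise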
[7] = system: Neuregulin-1 EGF-like domain; assay: binders of neuregulin-1 EGF-like domain, primary screen, biochemical, small-molecule microarray, 635 nm fluorescence (AID 1081); details: small-molecule microarray binding, higher = more signal;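 note: binding of the protein to compounds printed on small-molecule microarray slides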
[8] = FRG1 promoter luciferase signal modulators, primary screen, FRG1 inhibition for FSHD, cell-based, C2C12 myotubes, firefly/Renilla luciferase, luminescence (AID 1084); details: higher = more signal, called active from +8 up or from −8 down
[9] = binders of probe aFST on microarray, primary screen, stem cell growth factor project, biochemical, small-molecule microarray, fluorescence 635/667 (AID 1086); details: higher = more signal;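 note: score merges 667 nm fluorescence with signal-to-noise of each printed compound spot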
[10] = binders of probe aHhip on microarray, primary screen, stem cell growth factor project, biochemical, small-molecule microarray, fluorescence 635/667 (AID 1087); details: higher = more signal;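 note: score merges spot fluorescence at 667nm with spot signal to noise ratio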

Chain of Pro-neuregulin-1, membrane-bound isoform (Homo sapiens) (Q02297 whole entry, looked up, the tested form may be a part, canonical isoform): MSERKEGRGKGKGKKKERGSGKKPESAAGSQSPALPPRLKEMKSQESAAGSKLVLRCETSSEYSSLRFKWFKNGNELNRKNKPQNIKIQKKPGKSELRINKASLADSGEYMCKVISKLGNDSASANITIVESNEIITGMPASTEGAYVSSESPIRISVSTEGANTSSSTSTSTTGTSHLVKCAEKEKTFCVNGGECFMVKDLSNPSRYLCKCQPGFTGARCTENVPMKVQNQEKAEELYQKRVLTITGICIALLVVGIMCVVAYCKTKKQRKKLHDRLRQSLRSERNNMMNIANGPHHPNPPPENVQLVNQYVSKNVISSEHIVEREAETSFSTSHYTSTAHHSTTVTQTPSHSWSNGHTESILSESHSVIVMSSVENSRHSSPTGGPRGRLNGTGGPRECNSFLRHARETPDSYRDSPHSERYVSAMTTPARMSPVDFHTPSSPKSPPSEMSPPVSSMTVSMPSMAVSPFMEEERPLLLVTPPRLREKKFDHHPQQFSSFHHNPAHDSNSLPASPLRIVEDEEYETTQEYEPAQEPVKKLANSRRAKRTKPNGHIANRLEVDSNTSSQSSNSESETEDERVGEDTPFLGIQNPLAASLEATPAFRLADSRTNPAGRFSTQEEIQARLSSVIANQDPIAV
Chain of Neurogenic locus notch homolog protein 2 (Homo sapiens) (Q04721 whole entry, looked up, canonical isoform): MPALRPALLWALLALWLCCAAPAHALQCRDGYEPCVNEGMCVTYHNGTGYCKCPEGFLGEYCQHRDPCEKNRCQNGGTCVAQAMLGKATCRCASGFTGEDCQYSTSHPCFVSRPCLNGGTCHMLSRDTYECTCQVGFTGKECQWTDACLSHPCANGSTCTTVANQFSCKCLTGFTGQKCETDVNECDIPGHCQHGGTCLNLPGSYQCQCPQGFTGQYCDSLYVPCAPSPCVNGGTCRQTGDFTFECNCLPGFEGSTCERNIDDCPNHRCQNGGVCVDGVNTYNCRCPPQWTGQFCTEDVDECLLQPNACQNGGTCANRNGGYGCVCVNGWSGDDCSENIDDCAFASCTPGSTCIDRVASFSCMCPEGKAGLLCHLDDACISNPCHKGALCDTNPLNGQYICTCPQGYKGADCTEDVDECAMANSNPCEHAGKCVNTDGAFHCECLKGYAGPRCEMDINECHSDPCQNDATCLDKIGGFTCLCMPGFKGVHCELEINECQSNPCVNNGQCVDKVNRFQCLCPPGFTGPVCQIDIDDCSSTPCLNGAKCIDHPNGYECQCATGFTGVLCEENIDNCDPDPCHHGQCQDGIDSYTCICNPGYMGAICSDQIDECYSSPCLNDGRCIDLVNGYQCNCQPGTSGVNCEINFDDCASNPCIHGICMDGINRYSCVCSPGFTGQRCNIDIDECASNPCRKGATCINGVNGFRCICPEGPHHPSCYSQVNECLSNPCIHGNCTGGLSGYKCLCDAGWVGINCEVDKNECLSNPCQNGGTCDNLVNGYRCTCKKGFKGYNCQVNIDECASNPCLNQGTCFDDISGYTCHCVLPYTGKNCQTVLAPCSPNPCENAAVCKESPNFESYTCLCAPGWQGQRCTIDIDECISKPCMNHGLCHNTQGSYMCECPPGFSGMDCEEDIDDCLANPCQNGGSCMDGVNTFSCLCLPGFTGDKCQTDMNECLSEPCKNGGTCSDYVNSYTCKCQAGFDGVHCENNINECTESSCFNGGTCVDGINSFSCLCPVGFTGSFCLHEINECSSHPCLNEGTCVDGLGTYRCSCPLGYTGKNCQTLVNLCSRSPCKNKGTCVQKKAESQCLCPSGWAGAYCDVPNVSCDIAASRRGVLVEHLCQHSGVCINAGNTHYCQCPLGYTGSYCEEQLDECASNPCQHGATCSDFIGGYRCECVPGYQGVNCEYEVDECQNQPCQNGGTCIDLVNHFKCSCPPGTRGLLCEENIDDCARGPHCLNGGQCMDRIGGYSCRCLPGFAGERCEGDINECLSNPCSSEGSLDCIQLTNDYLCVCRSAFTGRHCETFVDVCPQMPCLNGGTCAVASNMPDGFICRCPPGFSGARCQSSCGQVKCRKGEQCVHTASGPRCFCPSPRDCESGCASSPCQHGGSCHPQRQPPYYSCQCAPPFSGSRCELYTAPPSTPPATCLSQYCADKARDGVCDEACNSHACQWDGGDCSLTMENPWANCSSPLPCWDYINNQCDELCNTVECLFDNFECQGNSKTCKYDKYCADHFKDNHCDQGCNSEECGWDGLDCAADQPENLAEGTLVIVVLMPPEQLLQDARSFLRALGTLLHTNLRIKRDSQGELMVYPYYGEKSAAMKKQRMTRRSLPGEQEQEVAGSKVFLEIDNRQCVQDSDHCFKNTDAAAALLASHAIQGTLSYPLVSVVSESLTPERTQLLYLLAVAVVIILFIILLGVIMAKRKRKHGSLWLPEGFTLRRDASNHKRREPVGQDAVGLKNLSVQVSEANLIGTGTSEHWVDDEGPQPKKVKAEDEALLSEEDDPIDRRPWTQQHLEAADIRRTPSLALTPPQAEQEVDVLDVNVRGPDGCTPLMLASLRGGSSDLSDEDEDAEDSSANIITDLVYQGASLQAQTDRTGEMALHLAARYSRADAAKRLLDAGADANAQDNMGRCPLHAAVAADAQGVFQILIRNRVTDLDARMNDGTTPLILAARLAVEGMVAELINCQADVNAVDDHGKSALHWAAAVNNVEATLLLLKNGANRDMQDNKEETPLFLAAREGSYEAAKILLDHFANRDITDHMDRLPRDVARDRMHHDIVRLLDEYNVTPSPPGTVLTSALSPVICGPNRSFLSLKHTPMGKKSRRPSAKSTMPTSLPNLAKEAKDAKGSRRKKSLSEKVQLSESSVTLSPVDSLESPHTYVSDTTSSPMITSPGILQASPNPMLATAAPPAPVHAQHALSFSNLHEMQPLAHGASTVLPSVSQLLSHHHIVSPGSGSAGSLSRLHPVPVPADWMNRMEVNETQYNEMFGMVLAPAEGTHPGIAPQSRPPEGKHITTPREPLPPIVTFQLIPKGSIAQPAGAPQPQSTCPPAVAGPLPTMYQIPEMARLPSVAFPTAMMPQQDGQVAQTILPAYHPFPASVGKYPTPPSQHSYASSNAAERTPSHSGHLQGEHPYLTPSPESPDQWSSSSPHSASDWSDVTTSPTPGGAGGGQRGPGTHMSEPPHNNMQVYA

Compound | composite z-score [1] | composite z-score [2] | composite z-score [3] | composite z-score [4] | composite z-score [5] | composite z-score [6] | composite z-score [7] | z-score [8] | composite z-score [9] | composite z-score [10]
O=C1OCCC/C=C\[C@H]2OC34C=CCN(Cn5nnc6ccccc65)C(=O)[C@H]3N(CCCO)C(=O)[C@@H]4C12 (stereo not given in full) | 0.415 | -0.652 | -0.017 | -1 | -0.936 | 0.995 | 1.13 | -0.126 (inactive) | -1.28 | -0.271
CO[C@H]1O[C@H](CO)[C@@H](OC(=O)Nc2cccc(F)c2)[C@H](OC(=O)Nc2ccccc2-c2ccccc2)[C@@H]1OC(=O)Nc1ccccc1-c1ccccc1 | -0.217 | 0.568 | 0.111 | 0.669 | 1.65 | 1.75 | 1.29 | 1.16 (inactive) | 1.02 | -0.374
Cc1ccc(C(C)CC(O)C2C=CC3C(=O)NC(=O)C3N2Nc2ccccn2)o1 (stereo not given) | -0.0428 | 0.573 | -0.0951 | 0.174 | -0.0116 | 0.753 | 0.845 | 0.327 (inactive) | 0.0821 | -0.249
COc1c(C)cc(-c2cc3c(c(-c4ccccc4)n2)[Si](C(C)C)(C(C)C)O[C@H]3c2ccccc2)cc1C | -0.409 | -0.103 | -0.103 | 0.235 | 0.234 | -0.0051 | -0.438 | 0.361 (inactive) | 0.291 | 0.0373
C=CCC(OC(C)=O)[C@@H]1[C@@H](N(Cc2cc3ccccc3o2)C(=O)c2cccc3ccccc23)c2cc(OCCCO)ccc2N1C(=O)Cc1ccc(OC)cc1 (stereo not given in full) | -0.295 | -0.52 | -0.0128 | 0.0939 | 0.0751 | 0.758 | 0.111 | -0.709 (inactive) | -0.0464 | -0.109
Cc1ccc(N2C(=O)c3ccccc3[C@@H](C(=O)NCC(C)C)[C@@H]2c2ccc(CO)cc2)nc1 | 0.341 | -0.751 | -0.161 | -0.494 | -1.07 | -0.265 | 0.346 | -0.788 (inactive) | -0.473 | -0.0645
C=CCN1Cc2ccccc2C[C@@]2(COC(c3ccc(OCCCO)cc3)=N2)C1=O | 1.12 | 0.391 | -0.0159 | 0.0999 | 1.19 | 1.05 | 1.31 | -3.79 (inactive) | 0.703 | 0.0749
O=C1C[C@@](C(=O)O)(c2ccc([N+](=O)[O-])cc2)[C@@H](c2ccc(CO)cc2I)N1CC12CC3CC(CC(C3)C1)C2 | 0.525 | 0.773 | -0.124 | 0.14 | 1.41 | 1.48 | 0.843 | -1.55 (inactive) | 0.806 | 0.0497
COc1ccc([Si](C)(C)[C@H]2[C@H](CC(=O)N3CCC[C@H]3CO)O[C@@]3(C(=O)N(Cc4cccc(N5CCC5=O)c4)c4ccccc43)[C@@H]2C)cc1 | -0.226 | 0.149 | 0.0496 | 1 | 1.01 | 0.865 | 1.32 | -4.15 (inactive) | 0.774 | -0.253
CC(C)(C)OC(=O)CC[C@]1(C(=O)NCC(O)CO)N=C(c2ccc(OCCCO)cc2)O[C@H]1c1ccccc1CN=[N+]=[N-] (stereo not given in full) | 1.32 | 2.46 | 0.314 | 0.922 | 1.68 | 2.09 | 0.722 | 2.4 (inactive) | 1.68 | -0.0024
COc1ccc(C#Cc2ccc3c(c2)[C@]2(C(=O)N3)[C@H](C(=O)N3CCN(c4ncccn4)CC3)[C@H]3C(=O)O[C@H](c4ccccc4)[C@H](c4ccccc4)N3[C@@H]2c2ccc(O)cc2)cc1 | -0.092 | 0.308 | -0.232 | 0.207 | 0.871 | 1.19 | 1.17 | 0.437 (inactive) | 0.234 | -0.353
CCCCN1CC=CC23O[C@@H]4/C=C\CCCOC(=O)C4[C@H]2C(=O)N(C(C)CO)[C@@H]3C1=O (stereo not given in full) | -0.0235 | -0.809 | -0.0963 | -0.272 | -0.327 | 0.223 | 1.19 | -1.01 (inactive) | -0.375 | -0.261
CCCCN1CC=CC23O[C@@H]4C=CCCOC(=O)C4[C@H]2C(=O)N(CCCO)[C@@H]3C1=O (stereo not given in full) | -0.0115 | -0.265 | -0.147 | -0.609 | -1.08 | -0.931 | -0.053 | 0.211 (inactive) | -0.277 | -0.191
O=C1OCCC=C[C@H]2OC34C=CCN(c5ccc6ccccc6c5)C(=O)[C@H]3N(CCCCCCO)C(=O)[C@@H]4C12 (stereo not given in full) | 0.366 | 0.79 | -0.143 | -0.367 | -0.834 | 2.03 | 0.193 | 1.66 (inactive) | -0.514 | -0.546
O=C1O[C@@H](c2ccccc2)[C@@H](c2ccccc2)N2[C@@H](c3ccccc3OCCO)[C@]3(C(=O)Nc4ccc(C#CC5(O)CCCCCC5)cc43)[C@@H](C(=O)NC[C@H](O)c3ccccc3)[C@H]12 | 1.99 | 0.142 | 0.0924 | 1.03 | 0.81 | 1.75 | 1.24 | -1.2 (inactive) | 1.74 | 0.0145
CCCCCN1CC=CC23O[C@@H]4C=CCCOC(=O)C4[C@H]2C(=O)N(CCCO)[C@@H]3C1=O (stereo not given in full) | 0.0241 | -0.615 | -0.186 | 0.0149 | -0.755 | -0.454 | 0.266 | -0.482 (inactive) | -0.108 | -0.236
